Results: PubChem BioAssay AID588689 (Southern Research Specialized Biocontainment Screening …, 2011)
Hit rate of the full screen: of about 340,000 compounds, about 1,000 (0.29%) were called active. Rule as the data show it: inconclusive = inhibition above about 29% without an active follow-up result; inactive = below that. Only a sample is shown. Results with a measured potency or affinity are listed apart.

Biological target: Genome polyprotein (Dengue virus type 2 (strain 16681-PDK53)) (UniProt P29991)
Sequence (P29991 whole entry, looked up): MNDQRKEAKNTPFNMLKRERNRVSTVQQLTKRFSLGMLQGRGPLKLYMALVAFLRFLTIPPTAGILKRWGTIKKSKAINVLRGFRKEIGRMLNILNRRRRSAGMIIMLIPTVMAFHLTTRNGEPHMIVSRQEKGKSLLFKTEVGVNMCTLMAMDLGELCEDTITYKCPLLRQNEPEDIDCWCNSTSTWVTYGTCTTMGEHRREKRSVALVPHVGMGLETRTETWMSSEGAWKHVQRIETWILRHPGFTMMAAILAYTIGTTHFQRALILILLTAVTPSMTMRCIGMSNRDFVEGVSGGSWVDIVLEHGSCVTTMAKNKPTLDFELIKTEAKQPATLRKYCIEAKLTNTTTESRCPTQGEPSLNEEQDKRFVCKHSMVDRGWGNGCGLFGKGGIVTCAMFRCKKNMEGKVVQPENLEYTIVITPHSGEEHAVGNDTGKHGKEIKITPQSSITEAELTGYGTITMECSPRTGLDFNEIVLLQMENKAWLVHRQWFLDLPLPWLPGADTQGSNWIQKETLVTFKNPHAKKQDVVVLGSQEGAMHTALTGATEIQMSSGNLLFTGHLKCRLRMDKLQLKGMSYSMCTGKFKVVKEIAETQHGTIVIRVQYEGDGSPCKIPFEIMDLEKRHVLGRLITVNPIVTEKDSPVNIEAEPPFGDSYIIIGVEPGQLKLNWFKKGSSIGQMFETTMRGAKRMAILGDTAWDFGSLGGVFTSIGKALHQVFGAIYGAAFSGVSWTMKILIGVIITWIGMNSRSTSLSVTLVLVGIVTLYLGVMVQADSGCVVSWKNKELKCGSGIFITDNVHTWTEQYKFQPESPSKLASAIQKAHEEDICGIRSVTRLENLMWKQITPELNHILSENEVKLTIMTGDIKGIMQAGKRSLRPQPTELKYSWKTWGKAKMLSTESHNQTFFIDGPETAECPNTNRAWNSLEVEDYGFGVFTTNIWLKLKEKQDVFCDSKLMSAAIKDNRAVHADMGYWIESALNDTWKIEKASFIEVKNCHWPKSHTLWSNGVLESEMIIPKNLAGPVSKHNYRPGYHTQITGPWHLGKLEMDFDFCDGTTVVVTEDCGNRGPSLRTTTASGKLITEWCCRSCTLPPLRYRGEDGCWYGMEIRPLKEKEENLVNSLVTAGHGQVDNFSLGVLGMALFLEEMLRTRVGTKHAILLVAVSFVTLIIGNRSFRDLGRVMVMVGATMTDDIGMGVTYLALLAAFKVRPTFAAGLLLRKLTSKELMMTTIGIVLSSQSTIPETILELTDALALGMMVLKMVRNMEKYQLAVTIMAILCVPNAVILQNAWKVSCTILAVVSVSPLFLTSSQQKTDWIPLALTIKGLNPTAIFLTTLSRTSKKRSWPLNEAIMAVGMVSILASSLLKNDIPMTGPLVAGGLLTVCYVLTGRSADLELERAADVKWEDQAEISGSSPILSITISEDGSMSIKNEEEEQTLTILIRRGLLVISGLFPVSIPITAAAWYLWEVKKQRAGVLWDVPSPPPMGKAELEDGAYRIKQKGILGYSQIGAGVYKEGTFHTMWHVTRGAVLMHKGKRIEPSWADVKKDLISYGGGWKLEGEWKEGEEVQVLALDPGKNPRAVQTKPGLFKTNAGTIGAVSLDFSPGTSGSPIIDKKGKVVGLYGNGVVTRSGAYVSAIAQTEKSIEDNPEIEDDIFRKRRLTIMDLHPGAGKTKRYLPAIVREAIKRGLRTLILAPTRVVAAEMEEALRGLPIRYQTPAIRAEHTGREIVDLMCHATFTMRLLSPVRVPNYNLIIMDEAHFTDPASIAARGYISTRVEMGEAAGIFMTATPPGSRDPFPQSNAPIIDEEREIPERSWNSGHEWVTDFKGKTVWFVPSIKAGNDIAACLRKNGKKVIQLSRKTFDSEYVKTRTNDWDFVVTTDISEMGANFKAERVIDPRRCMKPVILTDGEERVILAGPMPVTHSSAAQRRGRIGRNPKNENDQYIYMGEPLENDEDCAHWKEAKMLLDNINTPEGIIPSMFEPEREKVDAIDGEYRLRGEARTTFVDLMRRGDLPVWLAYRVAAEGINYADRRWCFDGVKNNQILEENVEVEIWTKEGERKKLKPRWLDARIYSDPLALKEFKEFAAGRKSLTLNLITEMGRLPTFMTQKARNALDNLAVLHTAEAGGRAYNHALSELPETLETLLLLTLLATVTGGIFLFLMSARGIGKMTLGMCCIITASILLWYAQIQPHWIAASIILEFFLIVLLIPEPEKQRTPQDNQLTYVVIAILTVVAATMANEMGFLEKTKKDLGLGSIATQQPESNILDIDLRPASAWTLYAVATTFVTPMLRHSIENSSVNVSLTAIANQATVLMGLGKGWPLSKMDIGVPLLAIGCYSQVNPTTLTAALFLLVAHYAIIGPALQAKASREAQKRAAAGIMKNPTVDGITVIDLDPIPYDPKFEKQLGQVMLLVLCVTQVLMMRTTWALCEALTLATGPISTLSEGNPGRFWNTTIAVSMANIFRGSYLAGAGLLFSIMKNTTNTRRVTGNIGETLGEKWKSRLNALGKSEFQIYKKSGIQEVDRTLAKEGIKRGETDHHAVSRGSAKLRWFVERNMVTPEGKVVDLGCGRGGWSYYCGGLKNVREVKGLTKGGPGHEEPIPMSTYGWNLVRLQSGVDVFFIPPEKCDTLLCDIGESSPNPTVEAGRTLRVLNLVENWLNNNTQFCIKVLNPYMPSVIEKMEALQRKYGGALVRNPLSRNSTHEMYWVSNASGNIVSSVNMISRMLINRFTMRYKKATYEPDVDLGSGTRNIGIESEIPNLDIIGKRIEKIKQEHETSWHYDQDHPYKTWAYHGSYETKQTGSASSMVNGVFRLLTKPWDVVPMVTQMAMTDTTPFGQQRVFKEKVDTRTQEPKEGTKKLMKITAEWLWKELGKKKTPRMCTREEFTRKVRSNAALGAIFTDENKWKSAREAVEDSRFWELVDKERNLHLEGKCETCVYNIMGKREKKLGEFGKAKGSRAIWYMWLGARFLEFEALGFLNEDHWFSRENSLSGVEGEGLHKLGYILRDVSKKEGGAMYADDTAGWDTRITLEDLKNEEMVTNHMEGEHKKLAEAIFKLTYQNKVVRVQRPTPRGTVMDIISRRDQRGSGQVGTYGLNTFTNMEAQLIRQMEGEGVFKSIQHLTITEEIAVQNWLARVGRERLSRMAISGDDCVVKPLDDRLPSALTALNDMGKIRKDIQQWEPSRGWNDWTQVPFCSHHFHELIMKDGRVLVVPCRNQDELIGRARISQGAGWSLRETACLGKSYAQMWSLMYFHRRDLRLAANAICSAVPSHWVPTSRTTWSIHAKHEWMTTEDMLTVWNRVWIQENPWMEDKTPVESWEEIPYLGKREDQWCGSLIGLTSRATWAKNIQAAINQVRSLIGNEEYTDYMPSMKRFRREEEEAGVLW
Experiment: flavivirus cap methylation enzyme inhibition – biochemical, confirmation dose response, primary screen (AID 588689)
Conditions: Dengue-2 NS5 methyltransferase capping enzyme assay, at 25 µM, stronger effect = higher value

| SMILES | inhibition | inhibition (measured here: pilot screen replicate inhibition) |
| --- | --- | --- |
| CCNc1nc(SC(C(C)=O)C(C)=O)nc(N(C)C)n1 | -1.07% (inactive) | – |
| COc1ccc([N+](=O)[O-])cc1NCC(=O)Nc1cccc(S(=O)(=O)N2CCCC2)c1 | -0.72% (inactive) | – |
| O=C1C(c2c(O)[nH]c3ccccc23)=Nc2ccccc21 | -46.9% (inactive) | – |
| O=C1C(c2ccncc2)=C(O)c2ccccc21 | 2.03% (inactive) | – |
| Clc1ccc(-c2nsc(N3CCOCC3)n2)c(Cl)c1 | -8.96% (inactive) | – |
| Cc1cc(C)c(NC(=O)CNC(=O)COC(=O)/C=C/c2cccs2)c(C)c1 | -7.3% (inactive) | – |
| CCc1nnc(NS(=O)(=O)c2ccc(NC(=S)NC(=O)/C=C/c3ccc(OC)cc3)cc2)s1 | -1.6% (inactive) | – |
| CCc1nnc(NS(=O)(=O)c2ccc(NC(=S)NC(=O)/C=C/c3ccccc3)cc2)s1 | 8.99% (inactive) | – |
| CCc1nnc(NS(=O)(=O)c2ccc(NC(=O)/C=C/c3ccc(F)cc3)cc2)s1 | 3.59% (inactive) | – |
| CCc1nnc(NS(=O)(=O)c2ccc(NC(=S)NC(=O)/C=C/c3ccc([N+](=O)[O-])cc3)cc2)s1 | 9.83% (inactive) | – |
| CC(C)NC1(C#N)CCN(Cc2ccccc2)CC1 | 0% (inactive) | – |
| CCOc1ccc(Nc2nc(C)cc(C)c2C#N)cc1 | 0% (inactive) | – |
| COC(=O)c1sc(N)c(C(=O)OC)c1COC(=O)CNS(=O)(=O)c1cccc(C#N)c1 | -1.45% (inactive) | – |
| COC(=O)c1cc(C)c(C)cc1NC1OC(CO)C(O)C1O (stereo not given) | -9.68% (inactive) | – |
| C[C@H](CO)N1C[C@H](C)[C@@H](CN(C)C(=O)c2cnccn2)Oc2cc(C#CCC3CCCC3)ccc2S1(=O)=O | -16.2% (inactive) | – |
| O=C(NCc1ccccc1)N1CCC(CO)(CCc2ccccc2)CC1 | 5.32% (inactive) | – |
| CC(C)C1Nc2ccc(S(N)(=O)=O)cc2C2C=CCC21 (stereo not given) | 16% (inactive) | – |
| O=C(O)C1Nc2c(Cl)cc(Cl)c(Cl)c2C2C=CCC12 (stereo not given) | 8.87% (inactive) | – |
| CCOC(=O)N1CCC(NC(=O)CCS(=O)(=O)c2ccc3c(c2)CCN3C(C)=O)CC1 | 0% (inactive) | – |
| CCOC(=O)/C=C(\C)Sc1cc(=O)oc2ccccc12 | -12.1% (inactive) | – |
| CCOC(=O)c1c(C)oc2c1cc(O)c1ccccc12 | 18.5% (inactive) | – |
| O=C(O)COc1ccc(/C=C/C(=O)c2ccc3ccccc3c2)cc1 | 21.6% (inactive) | – |
| CCOc1ccc(/C=C/C(=O)c2ccccc2)cc1 | -8.48% (inactive) | – |

| SMILES | inhibition | inhibition (measured here: pilot screen replicate inhibition) |
| --- | --- | --- |
| CCOC(=O)c1[nH]nc2c1C(=O)N(Cc1ccccc1)C2=O | -0.68% (inactive) | – |
| CCCCNC(=O)c1sc2ncnc(N3CCc4ccccc4C3)c2c1C | -8.03% (inactive) | – |
| Cc1cc(C)cc(NC(=S)N(Cc2ccc(Br)cc2)Cc2ccc(C(=O)O)cc2)c1 | -6.24% (inactive) | – |
| Cc1cccc(NC(=S)N(Cc2ccc(Cl)cc2)Cc2ccc(C(=O)O)cc2)c1 | -0.79% (inactive) | – |
| CC1CCCN(C(=O)CCNC(=O)Cn2cnc3ccccc3c2=O)C1 (stereo not given) | -2.67% (inactive) | – |
| COc1ccc(S(=O)(=O)Oc2ccc3ccccc3c2)cc1 | 0.73% (inactive) | – |
| NS(=O)(=O)c1ccc(Sc2ccc3ccccc3c2)nc1 | -5.01% (inactive) | – |
| COC(=O)c1ccc(NC(=O)C(=O)N2CCN(C(=S)Nc3cccc(C)c3C)CC2)cc1 | -4.36% (inactive) | – |
| COc1ccc(NC(=O)Cc2c(C(=O)O)n(C)c3ccccc23)cc1OC | -17.2% (inactive) | – |
| C[C@H](CO)N1C[C@H](C)[C@@H](CN(C)C(=O)Nc2ccccc2)Oc2c(NC(=O)Cc3ccccc3)cccc2C1=O | -4% (inactive) | – |
| COC(=O)c1c(C(=O)OC)c2ccccn2c1C(=O)c1ccccc1 | -4.66% (inactive) | – |
| COC(=O)c1cc2c(-c3ccccc3)cc3ccccn3c-2c1C(=O)OC | 27.1% (inactive) | – |
| COc1ccc(CN(C)C(C)C(=O)Nc2ccc(S(=O)(=O)N3CCCCC3)cc2)cc1F (stereo not given) | 0.37% (inactive) | – |
| CSCCC(C(=O)OCC(=O)c1ccc(C)c(C)c1)N1C(=O)c2cc(Cl)c(Cl)cc2C1=O (stereo not given) | 10.7% (inactive) | – |
| O=C1NCCCC2c3c(cc(Br)c(O)c3Br)OC12N1CCCCC1 (stereo not given) | 10.4% (inactive) | – |
| O=C1NCCCC2c3c(cc(Br)c(O)c3Br)OC12N1CCOCC1 (stereo not given) | 17% (inactive) | -2.28% |
| CCOC(=O)C(NC(=O)Cc1ccccc1)(Nc1cc(C)on1)C(F)(F)F (stereo not given) | -5.64% (inactive) | – |
| CCCn1c(SCC(=O)c2[nH]c(C)c(C(C)=O)c2C)n[nH]c1=O | -15.1% (inactive) | – |
| COc1ccc(CCNC(=O)C2CC(c3ccc([N+](=O)[O-])cc3)=NO2)cc1 (stereo not given) | 2.79% (inactive) | – |
| CN(C1CCCCC1)S(=O)(=O)c1cn(C)c(=O)n(C)c1=O | -3.31% (inactive) | – |
| O=C(NN=Cc1ccc(O)cc1)c1ccccc1NS(=O)(=O)c1cccs1 | 2.92% (inactive) | – |
| COc1cc(C=NNC(=O)c2ccccc2NS(=O)(=O)c2cccs2)cc(OC)c1O | 2.21% (inactive) | – |
| O=c1cc(-c2nn[nH]n2)[nH]c(=O)[nH]1 | -0.8% (inactive) | – |

| SMILES | inhibition | inhibition (measured here: pilot screen replicate inhibition) |
| --- | --- | --- |
| O=C(CN1C(=O)c2cccc([N+](=O)[O-])c2C1=O)N1CCc2ccccc2C1 | -5.49% (inactive) | – |
| O=c1c(C(c2ccc(Cl)cc2)c2c(O)nc3n(c2=O)CCS3)c(O)nc2n1CCS2 | 3.89% (inactive) | – |
| O=c1c(C(c2ccc(O)cc2)c2c(O)nc3n(c2=O)CCCS3)c(O)nc2n1CCCS2 | 60.7% (inactive) | – |
| O=c1c(C(c2ccc(Br)cc2)c2c(O)nc3n(c2=O)CCS3)c(O)nc2n1CCS2 | 11.7% (inactive) | – |
| O=c1c(C(c2ccc(F)cc2)c2c(O)nc3n(c2=O)CCS3)c(O)nc2n1CCS2 | -0.78% (inactive) | – |
| O=Cc1ccc(F)c([B-](F)(F)F)c1 | -5.86% (inactive) | – |
| COc1ccc(N2CC(C(=O)NC3CCCCC3)CC2=O)cc1 (stereo not given) | -15.2% (inactive) | – |
| NC(=S)N=Nc1c(O)[nH]c2ccccc12 | -8.45% (inactive) | – |
| NC(=S)N=Nc1c(O)[nH]c2ccc(F)cc12 | 1.93% (inactive) | – |
| Cc1ccc(C)c(S(=O)(=O)NC2CCSC2=O)c1 (stereo not given) | 0% (inactive) | – |
| COc1ccc(NS(=O)(=O)c2cc(NC(=O)c3cccc(OCc4c(C)noc4C)c3)ccc2OC)cc1 | -4.53% (inactive) | – |
| Clc1ccc(Oc2nc(Oc3ccc(Cl)cc3)nc(N3CCOCC3)n2)cc1 | 5.62% (inactive) | – |
| CC(NC(=O)C12CC3CC(CC(C3)C1)C2)C(=O)N/N=C/C1=C(N2CCOCC2)C(=C\c2ccccc2)/CC1 (stereo not given) | -2.59% (inactive) | – |
| CN(C)c1cccc2c1C(=O)c1ccccc1C2=O | 2.91% (inactive) | – |
| CN(CCO)C(=O)c1cccc2c1-c1ccccc1C2=O | 2.07% (inactive) | – |
| Cc1nnc(NC(=O)CSc2nnc(CCNC(=O)c3ccccc3F)n2C)s1 | -9.78% (inactive) | – |
| Cc1oc2c(O)c(O)ccc2c(=O)c1-c1ccccc1 | 1.39% (inactive) | – |
| O=C1c2ccccc2C(=O)c2c1ccc(O)c2O | 0% (inactive) | – |
| Cc1cc(=O)oc2c(O)c(O)ccc12 | 0.73% (inactive) | – |
| O=C(O)c1cccc(O)c1O | 2.93% (inactive) | – |
| CC(C)(Oc1ccc(Cl)cc1)C(=O)Nc1ccc2oc(-c3ccncc3)nc2c1 | 2.08% (inactive) | – |
| COc1cc(C)c(S(=O)(=O)NCc2ccc3c(c2)OCO3)cc1C | -1.39% (inactive) | – |
| Cc1nn(-c2ccccc2)nc1CNC(=O)C(C)Cc1ccccc1 (stereo not given) | -2.38% (inactive) | – |

| SMILES | inhibition | inhibition (measured here: pilot screen replicate inhibition) |
| --- | --- | --- |
| O=C(C1=C[C@H](C2CCCCC2)C[C@H](OCc2ccc(CO)cc2)O1)N1CCOCC1 | -6.54% (inactive) | – |
| CCCCC(NC(=O)Cc1c(C)c2cc3c(C)c(C)oc3c(C)c2oc1=O)C(=O)O (stereo not given) | 1.31% (inactive) | – |
| CSC[C@H](NC(=O)Cc1c(C)c2cc3c(C)c(C)oc3cc2oc1=O)C(=O)N[C@@H](Cc1ccccc1)C(=O)O | 1.4% (inactive) | – |
| Cc1c(CC(=O)N[C@@H](C)C(=O)O)c(=O)oc2c(C)c3occ(-c4ccccc4)c3cc12 | -0.65% (inactive) | – |
| CCCC(NC(=O)Cc1c(C)c2cc3c(C)c(C)oc3c(C)c2oc1=O)C(=O)N[C@@H](Cc1ccccc1)C(=O)O (stereo not given in full) | 1.45% (inactive) | – |
| CCCOc1ccc(NC(=O)CC2C(=O)N(CC)C(=S)N2Cc2cccs2)cc1 (stereo not given) | -2.45% (inactive) | – |
| C/C(=C\c1cccc(Cl)c1)C(=O)c1c(C)cc(C)[nH]c1=O | 0.68% (inactive) | – |
| COc1ccc(S(=O)(=O)N2CCN(c3ccccc3)CC2)cc1 | -2.22% (inactive) | – |
| Cc1cccc(N2CCN(c3nc(C)cc(C)c3C#N)CC2C)c1 (stereo not given) | -4.66% (inactive) | – |
| COc1ccc(OC)c(/C=C2\SC(=S)N(C(C(=O)O)c3ccccc3)C2=O)c1 (stereo not given) | -26.1% (inactive) | – |
| CCOc1ccc(/C=C2\SC(=S)N(C(C(=O)O)c3ccccc3)C2=O)cc1OC (stereo not given) | 16.8% (inactive) | – |
| O=C1/C(=C/c2cccs2)SC(=S)N1c1ccccc1 | -4.85% (inactive) | – |
| COc1ccc(/C=C2\SC(=S)N(C(C(=O)O)c3ccccc3)C2=O)c(OC)c1 (stereo not given) | -11.9% (inactive) | – |
| COc1cccc(/C=C2\SC(=S)N(N3CCOCC3)C2=O)c1OC | -5.48% (inactive) | – |
| COc1cccc(/C=C2\SC(=S)N(c3cccnc3)C2=O)c1OC | 6.89% (inactive) | – |
| CCOc1ccc(/C=C2/SC(=S)N(C(C(=O)O)c3ccccc3)C2=O)cc1OCC (stereo not given) | 22.1% (inactive) | – |
| O=C(O)C(c1ccccc1)N1C(=O)/C(=C\c2ccc(-c3ccccc3Cl)o2)SC1=S (stereo not given) | 12.4% (inactive) | – |
| CC1(C(=O)N2CCN(c3ccc([N+](=O)[O-])cc3)CC2)CC1(Cl)Cl (stereo not given) | -2.36% (inactive) | – |
| CN(CC(=O)Nc1ccc(F)cc1)C(=O)CSc1nccn1C | 7.2% (inactive) | – |
| Cn1nc(C(=O)NCc2cccc(Cl)c2)c2c1-c1ccccc1S(=O)(=O)C2 | 5.32% (inactive) | – |
